Among the test systems are SR leukemia; RPMI-8226 leukemia; OVCAR-8 ovarian; OVCAR-5 ovarian; OVCAR-4 ovarian; SK-OV-3 ovarian; IGROV1 ovarian; OVCAR-3 ovarian; HS 578T breast; NCI/ADR-RES ovarian.
What all share (assay): NCI-60 one-dose screen, 48 h (100 = growth as untreated, 0 = no growth, -100 = all killed)
Holding throughout (conditions): 10 µM unless noted

The values below come from PubChem BioAssay (NCI).

Molecules are shown by their SMILES. Compounds without any hit were thinned out: in the full panel of roughly 83,000, 20% have a hit.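 Interpretation: 100, growth as untreated; towards 0, rising growth inhibition; 0, no net growth; 0 to -100, cell death. Compounds scoring below 10 were considered active.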 Unmarked numbers belong to inactive results. Active and inactive are the calls of the source.

For the compound `CCSc1oc(C)nc1[P+](c1ccccc1)(c1ccccc1)c1ccccc1`, the growth in the experiment with SR leukemia was 36.2%; with RPMI-8226 leukemia, 5.08% (active); with OVCAR-8 ovarian it was 21.5%; with OVCAR-5 ovarian it was 69.2%; in the experiment with OVCAR-4 ovarian, 38.2%; in the experiment on SK-OV-3 ovarian it was 28%. Moreover, the growth in the experiment on IGROV1 ovarian was 30.3%; with OVCAR-3 ovarian it was 15.8%; with HS 578T breast, 56.3%; in the experiment with NCI/ADR-RES ovarian, 97.8%.
For the compound `CC(=O)OC[C@]12CC[C@@H]([C@@H](C)c3nnc(-c4ccncc4)o3)[C@@H]1[C@H]1CC[C@@H]3[C@@]4(C)CC[C@H](OC(C)=O)C(C)(C)[C@@H]4CC[C@@]3(C)[C@]1(C)CC2`, the growth is 53.2% with SR leukemia; 47.4% with RPMI-8226 leukemia; 90.4% in the experiment with OVCAR-8 ovarian; 109% with OVCAR-5 ovarian; 72.3% with OVCAR-4 ovarian; 90.7% in the experiment with SK-OV-3 ovarian. Moreover, the growth with IGROV1 ovarian is 100%; in the experiment on OVCAR-3 ovarian, 80.9%; in the experiment with HS 578T breast, 92.1%; with NCI/ADR-RES ovarian, 90.6%.
Turning to `CN1C(=O)/C(=C/c2ccc(C(=O)Nc3ncc(Cc4cccc(Cl)c4)s3)cc2)SC1=S`, the growth with SR leukemia is 85.2%; in the experiment with RPMI-8226 leukemia it was 60.8%; with OVCAR-8 ovarian, 64.1%; in the experiment on OVCAR-5 ovarian it was 61.8%; with OVCAR-4 ovarian it was 52.9%; in the experiment on SK-OV-3 ovarian it was 72.1%. For the same compound, the growth with IGROV1 ovarian was 61.9%; in the experiment with OVCAR-3 ovarian, 69%; in the experiment on HS 578T breast, 74.6%; with NCI/ADR-RES ovarian, 56.9%.
Regarding `Cc1cc2c(cc1C)N(C(=O)CCl)CC(=O)N2`, the growth in the experiment on SR leukemia is -8.95% (active); in the experiment on RPMI-8226 leukemia, 37.5%; in the experiment with OVCAR-8 ovarian it was 61.6%; in the experiment on OVCAR-5 ovarian, 96.8%; in the experiment with OVCAR-4 ovarian, 60.6%; with SK-OV-3 ovarian, 68.9%. Moreover, the growth was 43.1% in the experiment on IGROV1 ovarian, 6.17% (active) in the experiment on OVCAR-3 ovarian, 72.9% with HS 578T breast and 62.4% in the experiment on NCI/ADR-RES ovarian.
On to `O=C1c2ccccc2C(=O)c2c1cc1c(c2[N+](=O)[O-])OCO1`, for which the growth with SR leukemia was 14.6%; in the experiment with RPMI-8226 leukemia, 7.28% (active); in the experiment with OVCAR-8 ovarian it was 14.4%; in the experiment with OVCAR-5 ovarian, 9.69% (active); in the experiment with OVCAR-4 ovarian, 19.2%; with SK-OV-3 ovarian, -14.7% (active). The growth in the experiment with IGROV1 ovarian is 5.43% (active); with OVCAR-3 ovarian, -20.9% (active); with HS 578T breast, 6.81% (active); in the experiment with NCI/ADR-RES ovarian, -11.7% (active).
With `O=C(/C=C/c1cccc(Cl)c1Cl)Nc1ncc(Cc2ccccc2Cl)s1`, the growth with SR leukemia is 19.1%; with RPMI-8226 leukemia, 35.4%; in the experiment with OVCAR-8 ovarian it was 73.6%; with OVCAR-5 ovarian it was 80.1%; in the experiment with OVCAR-4 ovarian, 70.2%; with SK-OV-3 ovarian, 70.4%. Besides, the growth is 39.3% in the experiment with IGROV1 ovarian, 11.3% in the experiment on OVCAR-3 ovarian, 38% in the experiment with HS 578T breast and 31% in the experiment with NCI/ADR-RES ovarian.
As for `CN1CCN(c2ccc3nc4c(nc3c2C(F)(F)F)C(=O)c2ncccc2C4=O)CC1`, the growth in the experiment with SR leukemia is -27.2% (active); in the experiment on RPMI-8226 leukemia, 27.6%; in the experiment with OVCAR-8 ovarian, -10.9% (active); with OVCAR-5 ovarian, -90.4% (active); in the experiment with OVCAR-4 ovarian, -91.1% (active); in the experiment with SK-OV-3 ovarian it was 29.7%. Further, the growth in the experiment on IGROV1 ovarian is -32.6% (active); in the experiment with OVCAR-3 ovarian, -27.9% (active); in the experiment on HS 578T breast, -16% (active); in the experiment on NCI/ADR-RES ovarian, 10.1%.
Regarding `CCN1CCN(c2cc(C)nc(N(CCNc3ccnc4cc(Cl)ccc34)Cc3ccc4c(c3)OCO4)n2)CC1`, the growth was -44.9% (active) in the experiment with SR leukemia; -19.3% (active) with RPMI-8226 leukemia; 3.09% (active) in the experiment on OVCAR-8 ovarian; 40.5% in the experiment with OVCAR-5 ovarian; 19.8% with OVCAR-4 ovarian; -16.2% (active) in the experiment on SK-OV-3 ovarian. The growth was 10.2% in the experiment on IGROV1 ovarian, -55.8% (active) with OVCAR-3 ovarian, 30% in the experiment on HS 578T breast and -13.9% (active) with NCI/ADR-RES ovarian.
For the compound `O=C(CCSc1nnc2n(Cc3ccccc3)c(=O)c3c4c(sc3n12)CCCC4)N1CCN(c2ccccc2)CC1`, the growth in the experiment on SR leukemia was 121%; in the experiment with RPMI-8226 leukemia, 112%; in the experiment on OVCAR-8 ovarian, 110%; in the experiment with OVCAR-5 ovarian, 91.7%; in the experiment on OVCAR-4 ovarian, 115%; in the experiment on SK-OV-3 ovarian it was 108%. Moreover, the growth in the experiment on IGROV1 ovarian is 103%; in the experiment with OVCAR-3 ovarian, 95.9%; in the experiment with HS 578T breast, 108%; in the experiment with NCI/ADR-RES ovarian, 96.1%.
For `O=C(N/N=C\c1ccccc1S(=O)(=O)O)N/N=C/c1ccccc1S(=O)(=O)O`, the growth in the experiment on SR leukemia is 90.3%; in the experiment on RPMI-8226 leukemia it was 94.6%; in the experiment on OVCAR-8 ovarian, 100%; with OVCAR-5 ovarian, 97.1%; with OVCAR-4 ovarian, 109%; in the experiment with SK-OV-3 ovarian, 108%. The growth is 109% in the experiment on IGROV1 ovarian, 108% in the experiment on OVCAR-3 ovarian, 93.9% in the experiment with HS 578T breast and 103% in the experiment on NCI/ADR-RES ovarian.
`Cc1ccnc(Nc2ccc([N+](=O)[O-])c(NCCN3CCOCC3)n2)c1`: the growth in the experiment on SR leukemia is 9.97% (active); in the experiment on RPMI-8226 leukemia it was 26.1%; in the experiment on OVCAR-8 ovarian, 34.8%; in the experiment with OVCAR-5 ovarian it was 99.1%; in the experiment on OVCAR-4 ovarian it was 59.4%; with SK-OV-3 ovarian it was 62.1%. The growth with IGROV1 ovarian is 28.4%; with OVCAR-3 ovarian it was 26.1%; in the experiment on HS 578T breast, 38.3%; in the experiment with NCI/ADR-RES ovarian, 43.9%.
On to `CCCCC#Cc1c(I)n(C)c(=O)[nH]c1=O`, for which the growth in the experiment on SR leukemia was -35.9% (active); with RPMI-8226 leukemia, 19.2%; with OVCAR-8 ovarian, -12.4% (active); in the experiment on OVCAR-5 ovarian it was 80.2%; with OVCAR-4 ovarian it was -80.2% (active); in the experiment on SK-OV-3 ovarian, 95.5%. The growth was -92.5% (active) in the experiment on IGROV1 ovarian, -90.7% (active) in the experiment with OVCAR-3 ovarian, -6.87% (active) with HS 578T breast and 85.7% in the experiment on NCI/ADR-RES ovarian.
As for `O=C(CCCCCCN1CC(=O)N2[C@H](c3ccc(Cl)cc3)c3[nH]c4ccccc4c3C[C@@H]2C1=O)NO`, the growth in the experiment with SR leukemia is 21.6%; in the experiment on RPMI-8226 leukemia it was 24.5%; with OVCAR-8 ovarian, 51.8%; in the experiment with OVCAR-5 ovarian it was 59.5%; in the experiment on OVCAR-4 ovarian it was 74.3%; in the experiment with SK-OV-3 ovarian, 62.9%. Besides, the growth in the experiment with IGROV1 ovarian is 33.5%; with OVCAR-3 ovarian it was 56.5%; with HS 578T breast, 63.7%; in the experiment with NCI/ADR-RES ovarian, 90.2%.
As for `O=C(O)COc1ccc(Cl)c(Cl)c1`, the growth in the experiment on SR leukemia was 93.7%; with RPMI-8226 leukemia it was 101%; in the experiment on OVCAR-8 ovarian, 105%; in the experiment with OVCAR-5 ovarian, 106%; in the experiment on OVCAR-4 ovarian it was 113%; with SK-OV-3 ovarian it was 105%. For the same compound, the growth in the experiment on IGROV1 ovarian is 107%; with OVCAR-3 ovarian, 123%; with HS 578T breast, 123%; in the experiment on NCI/ADR-RES ovarian it was 106%.
